PubChem BioAssay AID504333 (National Center for Advancing Translational Sciences (NCATS), 2011)
The campaign covered roughly 360,000 compounds. About 16,000 (4.4%) were called active. About 9% were inconclusive and are not listed. The sample holds actives, similar compounds and a random draw of the others, so the mix is not that of the screen. Values without a mark were called inactive. Calls come from the whole dose curve; as a rule, active = well fitted inhibition curve with a large enough effect; inconclusive = small, poorly fitted or top-dose-only effect; inactive = no such curve, though single readings can be large or run the other way.

The compounds below were run against Bromodomain adjacent to zinc finger domain protein 2B (Homo sapiens) (UniProt Q9UIF8) (assay: qHTS Assay for Inhibitors of BAZ2B). Conditions: AlphaScreen BAZ2B-H3K14Ac peptide displacement; series mostly up to 114 µM; activity change, negative = inhibition: at the top concentration.
Sequence of Bromodomain adjacent to zinc finger domain protein 2B (Homo sapiens) (Q9UIF8 whole entry, looked up, the tested form may be a part): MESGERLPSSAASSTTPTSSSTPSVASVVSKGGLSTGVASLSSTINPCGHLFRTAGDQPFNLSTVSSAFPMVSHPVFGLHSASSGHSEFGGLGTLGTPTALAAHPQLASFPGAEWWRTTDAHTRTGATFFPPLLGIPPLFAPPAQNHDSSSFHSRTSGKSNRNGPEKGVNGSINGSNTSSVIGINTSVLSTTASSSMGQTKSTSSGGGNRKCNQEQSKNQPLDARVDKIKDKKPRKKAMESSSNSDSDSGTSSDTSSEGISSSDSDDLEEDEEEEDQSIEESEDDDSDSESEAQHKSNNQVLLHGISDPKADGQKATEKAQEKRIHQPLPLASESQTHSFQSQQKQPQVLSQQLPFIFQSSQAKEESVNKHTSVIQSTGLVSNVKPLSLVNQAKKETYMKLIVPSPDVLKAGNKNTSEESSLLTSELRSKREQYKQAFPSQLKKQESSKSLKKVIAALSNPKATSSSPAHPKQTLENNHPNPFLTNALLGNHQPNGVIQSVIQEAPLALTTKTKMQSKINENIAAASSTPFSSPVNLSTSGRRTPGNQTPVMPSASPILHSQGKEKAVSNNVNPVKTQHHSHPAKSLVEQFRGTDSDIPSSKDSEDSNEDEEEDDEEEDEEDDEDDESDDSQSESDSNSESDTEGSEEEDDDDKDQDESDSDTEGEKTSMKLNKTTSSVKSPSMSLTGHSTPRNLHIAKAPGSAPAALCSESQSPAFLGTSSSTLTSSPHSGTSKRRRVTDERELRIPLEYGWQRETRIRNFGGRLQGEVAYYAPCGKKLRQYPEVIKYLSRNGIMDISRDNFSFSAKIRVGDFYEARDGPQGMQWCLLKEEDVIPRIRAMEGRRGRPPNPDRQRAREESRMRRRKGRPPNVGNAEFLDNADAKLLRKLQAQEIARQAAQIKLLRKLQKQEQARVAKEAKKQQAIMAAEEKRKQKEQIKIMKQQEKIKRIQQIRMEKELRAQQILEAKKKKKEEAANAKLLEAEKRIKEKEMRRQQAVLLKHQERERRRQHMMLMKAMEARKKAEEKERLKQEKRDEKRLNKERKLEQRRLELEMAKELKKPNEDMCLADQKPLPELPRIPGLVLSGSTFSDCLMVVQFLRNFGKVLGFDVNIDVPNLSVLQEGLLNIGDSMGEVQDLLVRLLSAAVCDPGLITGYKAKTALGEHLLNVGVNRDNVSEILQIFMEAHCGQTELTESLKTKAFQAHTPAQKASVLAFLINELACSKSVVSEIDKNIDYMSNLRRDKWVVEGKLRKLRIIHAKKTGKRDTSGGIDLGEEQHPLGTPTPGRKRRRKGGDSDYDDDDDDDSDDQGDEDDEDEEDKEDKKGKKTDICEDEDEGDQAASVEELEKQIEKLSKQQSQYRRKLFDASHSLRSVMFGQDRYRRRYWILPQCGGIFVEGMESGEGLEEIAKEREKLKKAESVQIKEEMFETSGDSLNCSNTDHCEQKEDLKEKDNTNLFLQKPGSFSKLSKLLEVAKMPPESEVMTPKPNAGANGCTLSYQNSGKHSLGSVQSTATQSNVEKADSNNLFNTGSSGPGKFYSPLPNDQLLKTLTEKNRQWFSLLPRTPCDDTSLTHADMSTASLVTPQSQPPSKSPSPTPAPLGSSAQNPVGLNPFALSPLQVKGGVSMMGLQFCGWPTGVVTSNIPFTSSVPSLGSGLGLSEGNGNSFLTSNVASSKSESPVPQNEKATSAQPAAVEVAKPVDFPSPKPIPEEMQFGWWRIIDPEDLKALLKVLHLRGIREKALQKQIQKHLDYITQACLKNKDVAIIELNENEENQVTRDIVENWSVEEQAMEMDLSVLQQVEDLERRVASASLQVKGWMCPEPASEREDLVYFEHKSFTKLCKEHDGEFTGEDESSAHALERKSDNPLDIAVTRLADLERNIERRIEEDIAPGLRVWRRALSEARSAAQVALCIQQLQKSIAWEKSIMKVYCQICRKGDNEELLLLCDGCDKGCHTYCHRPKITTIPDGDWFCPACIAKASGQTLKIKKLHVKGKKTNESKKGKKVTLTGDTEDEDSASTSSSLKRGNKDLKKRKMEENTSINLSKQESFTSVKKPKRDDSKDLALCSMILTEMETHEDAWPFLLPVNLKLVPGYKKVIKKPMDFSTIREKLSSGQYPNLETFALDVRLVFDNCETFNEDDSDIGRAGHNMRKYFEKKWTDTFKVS
How it was run: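 In this displacement format the biotinylated H3(5-23) peptide acetylated at Lys14 serves as ligand at 50 nM, with BAZ2B at 50 nM in PBS pH 7.4 containing 0.01% Tween-20. Donor and acceptor beads are 10 ug/mL final.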
% is set by controls: 0 for no effect and ±100 for the full control effect; potency is the fitted concentration of half-maximal effect.
Note: nearly all actives have a fitted effect of over 60% in size.

Going from CC(C)(C)C1CCc2c(sc(NC(=O)c3ccccc3F)c2C(=O)N2CCCCC2)C1 (stereo not drawn) to Cc1ccc(C(=O)Nc2ccc3c(c2)OCO3)cc1S(=O)(=O)N1CCCCC1, the “activity change, negative = inhibition” value falls from 1.75% to -34.2%.

First: COc1cccc(-c2cc(C(=O)Nc3ccc(C)cc3)[nH]n2)c1
Second: CCc1ccc(NC(=O)c2cnc3c(-c4ccccc4)c(C)nn3c2C)cc1
The “activity change, negative = inhibition” value of the first is lower: -10.2% for the first, 4.97% for the second.

First: COc1ccc(-c2noc(-c3ccc(N4CCN(c5ccccc5)CC4)c([N+](=O)[O-])c3)n2)cc1OC
Second: CNc1ccc(-c2nc(-c3ccccc3C)no2)cc1[N+](=O)[O-]
The “activity change, negative = inhibition” value of the first is higher: -13.6% for the first, -24.4% for the second.

First: CCN(CC)S(=O)(=O)c1ccc2c(c1)N(CC(=O)NCc1ccccc1)C(=O)CS2
Second: CCN(Cc1ccccc1)C(=O)c1cn(-c2cccc(OC)c2)c(=O)c2ccccc12
The “activity change, negative = inhibition” value of the first is higher: 4.1% for the first, 1.06% for the second.

First: CCNS(=O)(=O)c1cc(-c2nnc(Nc3cccc(C(F)(F)F)c3)c3ccccc23)ccc1C
Second: Cc1ccc(-c2nnc(Nc3cccc(Br)c3)c3ccccc23)cc1S(=O)(=O)NCC1CCCO1 (stereo not drawn)
The “activity change, negative = inhibition” value of the first is lower: -3.61% for the first, -2.37% for the second.

First: CCC(=O)Nc1sc(C(=O)Nc2ccccc2)c(C)c1C(=O)OC
Second: COC(=O)c1c(NC(=O)c2c(Cl)cnn2C)sc(C)c1C
The “activity change, negative = inhibition” value of the first is lower: -18% for the first, -4.28% for the second.

Going from Cc1ccc2c(=O)cc(C(=O)Nc3sc4c(c3C(=O)NCc3cccnc3)CCCC4)oc2c1 to Cc1ccc(CNC(=O)c2c(O)nc3c(C)cccn3c2=O)cc1, the “activity change, negative = inhibition” value rises from -18.1% to 0.0746%.

Compared with CCOC(=O)c1c(C)n(S(=O)(=O)c2ccc(C)cc2C)c2ccc(NS(=O)(=O)c3ccc(C)cc3C)cc12, CCc1cc2c(cc(C(=O)OC)n2Cc2nc(-c3ccc(C)cc3)oc2C)s1 is higher in “activity change, negative = inhibition” value: -21.2% for the first, -11.1% for the second.

Compared with CNc1ccc(-c2nc(-c3ccco3)no2)cc1[N+](=O)[O-], Cc1cc2[nH]ncc2cc1NC(=S)NC(=O)c1ccccc1 is lower in “activity change, negative = inhibition” value: 2.85% for the first, -31.9% for the second.

Going from COc1ccc(NC(=O)c2ccc3nc(CCc4ccccc4)oc3c2)c(OC)c1 to CCC(C(=O)Nc1cc(OC)ccc1OC)n1c(=O)c(C(F)(F)F)nc2ccccc21 (stereo not drawn), the “activity change, negative = inhibition” value falls from 10.2% to -1.26%.

Compared with O=C1Cc2cc(S(=O)(=O)Nc3ccc(OC(F)(F)F)cc3)cc3c2N1CCC3, COC(=O)c1cnn(-c2ccc(C(=O)Nc3ccc(OC(F)(F)F)cc3)cc2)c1N is higher in “activity change, negative = inhibition” value: 1.13% for the first, 2.8% for the second.

Going from COc1ccc2c(CNCCc3ccccc3C)c(C(=O)O)n(Cc3ccccc3C)c2c1 to COc1cccc(-n2cc(C(=O)NCc3cccc(Cl)c3)c3ccccc3c2=O)c1, the “activity change, negative = inhibition” value falls from -11.2% to -37.4%.

Compared with O=C(O)c1cccc(N=NN2CCCCCC2)c1, COC(=O)c1ccc(/C=N/NC(=O)C(=O)N2CCCCCC2)cc1 is lower in “activity change, negative = inhibition” value: -8.07% for the first, -12.8% for the second.

Going from CN=C1S/C(=C\c2c(OC)cc(OC)cc2OC)C(=O)N1C to COc1ccc(OC)c(-n2nnc(-c3nc(-c4cc(OC)c(OC)c(OC)c4)no3)c2C)c1, the “activity change, negative = inhibition” value falls from -0.785% to -2.45%.

Compared with CCCCCCn1nnc2sc(-c3ccccc3)cc2c1=O, CCCCCn1c(CCCNC(=O)c2ccccc2OC)nc2ccccc21 is lower in “activity change, negative = inhibition” value: 21.1% for the first, -12.8% for the second.

First: COC(=O)c1ccc(NC(=S)NN2CCOCC2)cc1
Second: Cc1ccc(C(=O)NC(=S)NCCN2CCOCC2)cc1
The “activity change, negative = inhibition” value of the first is higher: -14.3% for the first, -30.4% for the second.

Compared with Cc1cc(C(=O)NNC(=S)Nc2ccccc2C)cs1, Cn1cc(Cl)c(C(=O)NNC(=S)Nc2cccc(Cl)c2)n1 is lower in “activity change, negative = inhibition” value: 4.84% for the first, 2.35% for the second.

Compared with COc1ccc(-c2cc(C(F)(F)F)nc(SCC(=O)N(C)Cc3ccccc3)n2)cc1OC, Cc1ccc(-c2cc(C(F)(F)F)c(C#N)c(SCC(=O)Nc3ccccc3)n2)cc1 is lower in “activity change, negative = inhibition” value: -1.08% for the first, -16.3% for the second.

Compared with Cc1c(Cl)cccc1NC(=O)C1CCCN(C(=O)c2cnn(-c3ccccc3)c2-n2cccc2)C1 (stereo not drawn), Cc1ccccc1NC(=O)Cn1cc(C(=O)c2cccs2)c2ccccc21 is higher in “activity change, negative = inhibition” value: -19.3% for the first, -0.676% for the second.

Compared with COc1ccc(CCNC(=O)c2nn(C)c3c2CSc2ccccc2-3)cc1OC, COc1ccc(NC(=O)CCCN2C(=O)CCn3nc(-c4cn(C)c5ccccc45)cc32)cc1OC is higher in “activity change, negative = inhibition” value: -28.5% for the first, -24.7% for the second.

First: Cc1cc(NC(=O)CSc2ncc(C(=O)Nc3ccc(Cl)cc3)c(=O)n2C)no1
Second: Cc1cn(C)c(CC(=O)NCc2ccc(Cl)cc2)c1C(=O)O
The “activity change, negative = inhibition” value of the first is higher: -6.81% for the first, -29.8% for the second.

First: Cc1ccc(COC(=O)CN2C(=O)NC3(CCCC3)C2=O)cc1
Second: Cc1ccc(CCCOC(=O)C[N+]2(C)CCCCC2)cc1
The “activity change, negative = inhibition” value of the first is higher: 10.3% for the first, -29% for the second.

Compared with COc1ccc(-c2nn(CC(=O)Nc3ccccc3F)c3c2cnc2ccc(F)cc23)cc1, CCOc1ccc(S(=O)(=O)c2cn(Cc3ccc(OC)cc3)c3ccc(F)cc3c2=O)cc1 is lower in “activity change, negative = inhibition” value: 0.104% for the first, -5.21% for the second.

First: CC(=O)Nc1ccc(NC(=O)CCCc2nc(-c3ccc(C(C)(C)C)cc3)no2)cc1
Second: CCc1nc(SCC(=O)NNC(=O)c2ccc(C)cc2)c2ccccc2n1
The “activity change, negative = inhibition” value of the first is lower: -13.7% for the first, -0.0282% for the second.

First: Cc1ccc(CCNC(=O)Cn2c(-c3cccs3)cc3cc(F)ccc32)cc1
Second: COc1ccc(CCNc2ncnc3c2cnn3-c2ccc(C)cc2)cc1
The “activity change, negative = inhibition” value of the first is lower: -8.55% for the first, 0.308% for the second.

Compared with Cc1cccc(Nc2nc(C)nc(N)c2S(=O)(=O)c2ccccc2)c1, O=S(=O)(Cc1cc(Cl)nc(-c2cccnc2)n1)c1ccccc1 is higher in “activity change, negative = inhibition” value: -15.6% for the first, 11% for the second.

Compared with Cc1ccc(C(=O)NNC(=O)c2cccs2)cc1, Cc1ccccc1CNC(=O)C(=O)NCC(c1cccs1)S(=O)(=O)c1cccs1 (stereo not drawn) is lower in “activity change, negative = inhibition” value: 18.9% for the first, -7.59% for the second.

Going from COCC(C)NS(=O)(=O)c1ccc(N2CCCCS2(=O)=O)cc1 (stereo not drawn) to CCCN1CN=C(NS(=O)(=O)c2ccc(NC(C)=O)cc2)NC1, the “activity change, negative = inhibition” value falls from -12.2% to -14%.

Going from CCOC(=O)C1CCN(c2nc3c(S(=O)(=O)c4ccc(CC)cc4)nnn3c3ccc(Cl)cc23)CC1 to CC(C)C(c1nnnn1Cc1ccccc1)N1CCC(C(N)=O)CC1 (stereo not drawn), the “activity change, negative = inhibition” value rises from 5.67% to 7.71%.

First: CCCC(c1nnnn1C(C)(C)C)N1CCN(Cc2ccccc2)CC1 (stereo not drawn)
Second: CCn1cc2nc(SCc3ccccc3Cl)n(CCc3ccccc3)c(=O)c2n1
The “activity change, negative = inhibition” value of the first is higher: -9.96% for the first, -16.7% for the second.

Going from COc1ccc(CNC(=O)Cc2coc3ccc(C(C)C)cc23)cc1 to CCOc1ccc(NC(=O)C(CC(C)C)N2Cc3ccccc3C2=O)cc1 (stereo not drawn), the “activity change, negative = inhibition” value falls from 11.8% to 1.11%.

First: CCc1ccc(NC(=O)CN2C(=O)C(c3ccccc3)=NC23CCCCCC3)cc1
Second: CC1CCC2(CC1)N=C(c1ccccc1)C(=O)N2CC(=O)Nc1ccc(F)c(Cl)c1 (stereo not drawn)
The “activity change, negative = inhibition” value of the first is higher: -1.33% for the first, -9.91% for the second.

First: C=CCN(C(=O)c1cc(C)cc(C)c1)C1(C(=O)Nc2ccccc2)CCN(C(C)C)CC1
Second: CC(=O)c1nn(-c2ccc(OC(F)(F)F)cc2)nc1Nc1ccccc1
The “activity change, negative = inhibition” value of the first is lower: -20.7% for the first, -1.58% for the second.

Going from CCOc1cccc2sc(N3CCN(C(=O)C4CC4)CC3)nc12 to Cc1cccc(-n2cnc(C(=O)Nc3cccnc3)c2)n1, the “activity change, negative = inhibition” value falls from 0.784% to -7.27%.

First: Cn1cccc1/C=C1\SC(=O)N(CC(=O)Nc2ccc(F)cc2)C1=O
Second: O=C(Cc1cccs1)Nc1nnc(SCc2ccc(F)cc2)s1
The “activity change, negative = inhibition” value of the first is lower: 2.22% for the first, 12.2% for the second.

Compared with CN(C)c1nc(-c2cccnc2)nc(-c2ccc(Cl)cc2)c1C#N, O=c1[nH]n2c(-c3ccccc3)nc(O)c2c2ccccc12 is higher in “activity change, negative = inhibition” value: -4.97% for the first, -1.83% for the second.

Compared with CC(C)(C)NC(=O)COC(=O)c1cc(Cl)ccc1[N+](=O)[O-], Cc1ccc(Cl)cc1NC(=O)COC(=O)CC(C)(C)C is higher in “activity change, negative = inhibition” value: -36.3% for the first, -1.46% for the second.

Going from CCC(C)c1ccc2oc(-c3ccc(NC(=O)c4cc5ccccc5o4)cc3)nc2c1 (stereo not drawn) to O=C(CC1N=C2c3ccccc3N=C(SCc3cccc(Cl)c3)N2C1=O)NCc1ccc2c(c1)OCO2 (stereo not drawn), the “activity change, negative = inhibition” value falls from -1.68% to -11.8%.

Compared with COC(=O)N/N=C/c1ccc(/C=N/NC(=O)OC)cc1, CCOC(=O)c1ccc(NC(=O)CCn2cnnn2)cc1 is lower in “activity change, negative = inhibition” value: 8.67% for the first, -21.4% for the second.

Going from O=c1cc(-c2ccccc2)n2c(SCc3ccccc3)nnc2[nH]1 to Cc1ccc(C(=O)NCCSc2c(C)[nH]c3ccccc23)cc1C, the “activity change, negative = inhibition” value falls from 1.16% to -34.8%.

First: CCc1nnc(NC(=O)Cc2cccs2)s1
Second: COCCn1c(C)cc(C(=O)COC(=O)CNC(=O)c2ccco2)c1C
The “activity change, negative = inhibition” value of the first is lower: -9.54% for the first, 11.5% for the second.

Going from CCC(C)NC(=O)CSC1=Nc2ccccc2C2=NC(CCC(=O)NCc3ccco3)C(=O)N12 (stereo not drawn) to Cc1cc(C(=O)CSc2nc(N)cc(=O)[nH]2)c(C)n1Cc1ccco1, the “activity change, negative = inhibition” value falls from -4.77% to -38%.

For COCCCNCC(=O)Nc1sc(C)c(C)c1C(=O)OC, the Potency was 50.1 µM (active).
CC(Nc1ccc(-c2nc(-c3ccco3)no2)cc1[N+](=O)[O-])c1ccccc1 (stereo not drawn) was tested, and the Potency was 79.4 µM (active).
With CN1C(=O)/C(=C/c2ccco2)SC1=Nc1cccc(C(=O)O)c1 the Potency was 50.1 µM (active).
Cc1ccc(C(=O)NC(=S)Nc2ccccc2C)cc1 was tested, and the Potency was 89.1 µM (active).
With Cc1ccc(C(=O)NC(=S)Nc2ccc(N3CCOCC3)cc2)cc1 the Potency was 14.1 µM (active).
Cc1ccc(CCCOC(=O)C[N+]2(C)CCCC2)cc1 was tested, and the Potency was 50.1 µM (active).
In the case of Cc1ccc(C(=O)NNc2ncnc3ccccc23)cc1, the Potency is reported as 56.2 µM (active).
With CC(C)C(c1nnnn1C(C)(C)C)N1CCN(Cc2cccnc2)CC1 (stereo not drawn) the Potency was 56.2 µM (active).
For CCN(C(=O)Cc1nc(N)n[nH]1)C1(C(=O)Nc2ccccc2)CCCCC1, the Potency was 20 µM (active).
With Cc1ccc(C(=O)O)cc1-c1ccc(/C=C2\SC(=O)N(CC(=O)Nc3ccc4c(c3)OCO4)C2=O)o1 the Potency was 11.2 µM (active).
Cc1cccc(-n2cnc(C(=O)NNC(=S)Nc3ccccc3)c2)n1 was tested, and the Potency was 22.4 µM (active).
With N#Cc1c(Cl)nc(-c2cccnc2)nc1-c1ccccc1 the Potency was 70.8 µM (active).
For CCCC(=O)OCC(=O)Nc1cc(Cl)ccc1[N+](=O)[O-], the Potency was 39.8 µM (active).
With COC(=O)c1ccc(/C=N/N2C(C)CCCC2C)cc1 (stereo not drawn) the Potency was 56.2 µM (active).
For O=c1[nH]c2ccccc2n2c(-c3ccccc3)nnc12, the Potency was 20 µM (active).
For COc1ccc(Cc2nnc(NC(=O)Cc3cccs3)s2)cc1, the Potency was 44.7 µM (active).
For CCCCN=C1C([N+](=O)[O-])=CC=C2C1=NC1(CCCCC1)N2O, the Potency was 2.24 µM (active).
For O=C(CC1N=C2c3ccccc3N=C(SCc3ccccc3Cl)N2C1=O)NCc1ccco1 (stereo not drawn), the Potency was 50.1 µM (active).
In the case of Cc1cc(C(=O)COC(=O)CNC(=O)c2ccc(F)cc2)c(C)n1Cc1ccco1, the Potency is reported as 50.1 µM (active).
